Laboratory results: the supplement of paper PMC3724861
This excerpt belongs to a sample that is enriched for hits. The hit rate among all sequences tested is not known here. Values without a mark were called inactive.

Test system: T1, Caupolican (Caup) homeodomain DNA-binding domain
T1 sequence: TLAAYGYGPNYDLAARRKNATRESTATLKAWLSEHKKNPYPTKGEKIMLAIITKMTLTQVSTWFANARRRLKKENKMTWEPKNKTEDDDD
Assay: PBM E-score (8-mer, recovered from the published 9-mer minima) (E-score (dimensionless, -0.5 to 0.5)); Drosophila protein; higher = stronger relative binding preference, active = 0.31 or more
Procedure, shortened: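 Caup's homeodomain DNA-binding domain (residues 214-303) was made by in vitro transcription and translation and applied at 100 nM to custom-designed protein binding microarrays. Each value is an enrichment score that gives relative binding preference for a short DNA word, with higher meaning stronger. The 8-mer values were recovered from published 9-mer scores, each of which was the minimum of its two constituent 8-mer scores. A cutoff of 0.31 marks candidate sites.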

Row | Sequence | PBM E-score
1 | AGAAGAGG | -0.176
2 | AATTACGT | 0.122
3 | GACTTGGA | -0.0172
4 | GCTTGGAC | -0.0623
5 | ACGTTACA | 0.282
6 | ATGGTTGG | -0.0636
7 | AACTACAC | 0.355 (active)
8 | GCTCCTCA | -0.234
9 | ATACATAC | 0.332 (active)
10 | AAAATGTT | 0.249
11 | AACATGGG | 0.351 (active)
12 | AACTTGTG | 0.147
13 | CACATACA | 0.232
14 | ACGTACCT | 0.0612
15 | AGATCGCC | -0.108
16 | GTACTAAA | 0.229
17 | CTCATGTC | 0.306
18 | ACGCCTAA | 0.0349
19 | ATATGTAG | 0.297
20 | GAACACGA | 0.32 (active)
21 | AATGTCAC | 0.303
22 | GATTTGCC | -0.0122
23 | ATGTCAAT | 0.359 (active)

Row | Sequence | PBM E-score
24 | TACGCTCA | -0.00447
25 | AGTAACAA | 0.266
26 | ATGAATCG | 0.0391
27 | GGTGTATA | 0.133
28 | GGACATGA | 0.304
29 | AACAACAT | 0.409 (active)
30 | ATTACAAT | 0.298
31 | CCGAGAAC | -0.0456
32 | ACATCAAG | 0.227
33 | GATTTACA | 0.246
34 | CCATGTGA | 0.0957
35 | AAGCACTG | 0.0317
36 | CATATGTC | 0.277
37 | TACATTCA | 0.232
38 | CTATGTAC | 0.381 (active)
39 | ACAAGACG | 0.257
40 | CTCACATA | 0.149
41 | AAGGATGT | 0.185
42 | TAATAACA | 0.319 (active)
43 | AGTCGAAA | 0.0145
44 | GGGATTAC | 0.0873
45 | CCTGTAAA | 0.131
46 | GCACAATA | 0.0168

Row | Sequence | PBM E-score
47 | AAATACTT | 0.1
48 | ACATATAA | 0.35 (active)
49 | ATTGTACC | 0.2
50 | AATCGAGC | 0.0234
51 | GCCGGGGA | -0.241
52 | CCATGAAA | 0.00449
53 | GCATGTTA | 0.397 (active)
54 | CTGGCCAG | -0.181
55 | CCGGTCAA | -0.0503
56 | GATATGTA | 0.321 (active)
57 | AGGGTTGG | -0.0294
58 | CTACAAAA | 0.123
59 | CAAGTAGG | -0.00819
60 | AGCTTCAC | -0.0515
61 | GATGGCGA | -0.0291
62 | AACCGGCG | -0.0557
63 | GCGGTACA | 0.173
64 | CACTGCCC | -0.0974
65 | AACACGTA | 0.316 (active)
66 | AGAACACG | 0.33 (active)
67 | AAAACATA | 0.284
68 | ACAACAAG | 0.362 (active)
69 | CGCGATCC | -0.0878

Row | Sequence | PBM E-score
70 | CTATCTGA | 0.0431
71 | CTGTAAAC | 0.18
72 | CATGTAGA | 0.391 (active)
73 | CATAGTGA | 0.155
74 | ACAACACC | 0.301
75 | GGGCGCAA | -0.179
76 | AAACTACA | 0.331 (active)
77 | GAACATAC | 0.331 (active)
78 | ACGTATCG | 0.15
79 | CAACATTC | 0.0579
80 | CGTCTAAG | -0.13
81 | CACTAATG | 0.0246
82 | ATACAATA | 0.26
83 | AAGTTGAC | 0.0758
84 | AATGTAAA | 0.323 (active)
85 | TACAACGA | 0.267
86 | CCCCAGCG | -0.312
87 | GAACATAA | 0.282
88 | ATAGCTCG | -0.0531
89 | TGCAGTAA | 0.0534
90 | GTCAACGA | 0.118
91 | CGGTTCAA | -0.15
92 | CTATTCCA | 0.057

Row | Sequence | PBM E-score
93 | CATGTTTC | 0.355 (active)
94 | ATGTATCC | 0.332 (active)
95 | GGCGACAA | 0.138
96 | CTAACGGA | -0.0298
97 | ACGACATA | 0.299
98 | ATCATAAT | 0.167
99 | CAATACAC | 0.271
100 | AATCCCTA | 0.0149
101 | ATGCGAAA | 0.0128
102 | CATGAAGA | 0.0832
103 | ACGAGGTG | 0.0761
104 | CTTATACA | 0.11
105 | AGCATGAA | 0.102
106 | ATTGCGGC | -0.0444
107 | ACCTGTTA | 0.222
108 | CAGACGCC | -0.147
109 | ATACATTA | 0.219
110 | TACATGCA | 0.371 (active)
111 | GACTACAC | 0.33 (active)
112 | CACATCTA | 0.208
113 | CATGAACA | 0.32 (active)
